Screening results from PubChem.
IL2 activator: activates IL-2 in a cell-based reporter assay; IL-2 activation reporter assay, cell-based qHTS; stimulated with anti-CD3/CD4/CD28 beads; in transgenic mouse T cells; activation, % (series mostly up to about 46 µM); 0.065% of 360,000 active; AID 652025; in the data active means activation above about 50%; inconclusive means mostly about 30% to 49%; further: 0% is about no effect
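First, unstimulated transgenic mouse T cells were exposed to compound for 60 min. Next, anti-CD3/anti-CD4-coated beads with anti-CD28 were added. Finally, after 18 h at 37 degrees C, EGFP and DsRed were imaged.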
Chronic BCR inh: inhibitors of chronic active B-cell receptor signaling; ABC-DLBCL IkBa-CBG/CBR reporter, luminescence ratio, 4 h; Potency, µM (doses to about 46.1 µM), inactives show at the top dose activity change, negative = inhibition, actives largely listed as inhibitors; 0.05% of 340,000 active; AID 493014; active means well fitted inhibition curve with a large enough effect in the signal ratio, with a control signal flat, not every such curve was filed as active; inconclusive means small, poorly fitted or top-dose-only effect, or effect the other way, or a change in a side signal; the % refers to the signal ratio;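 further: potency means the concentration at half of the fitted maximal effect; plate controls were basal doxycycline-induced cells for no effect and cells given 10 µM MG132 for full effect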
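Compounds up to 46 uM were incubated four hours with TMD8 cells whose green CBG68 luciferase is fused to IkappaBalpha; red CBR luminescence normalised the signal, and concentration-effect curves were fitted to fusion, red and ratio data.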
Nrf2 activator: activators of Nrf2 (ARE) signaling. AREc32 ARE-luciferase reporter (MCF7-derived line), luminescence, 24 h. Potency, µM (top dose mostly 46.1 µM), for the others: at the highest dose activation, hits mostly activators. 0.31% of 410,000 active; further: potency means the concentration at half of the fitted maximal effect; % of control where 0% means no effect; nearly all actives have a fitted effect of over 65% in size
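Reporter line AREc32 (ARE-Fluc), seeded overnight in OPTI-MEM with 5% FBS; compound pin-transferred, 24 hr at 37 deg C, 5% CO2; luminescent read-out.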
N370S GC mod: inhibits or activates N370S mutant glucocerebrosidase; P04062; N370S GC spleen homogenate, 4MU-glucoside fluorescence; Potency, µM (top dose mostly 59.4 µM), for inactives: at the highest dose activity change, negative = inhibition, actives largely listed as inhibitors; 0.092% of 330,000 active; AID 2101;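 further: potency means the concentration at half of the fitted maximal effect; 0% = full enzyme activity and -100% = no enzyme basal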
BRCA1 expr up: increases BRCA1 expression. MCF7-BRCA1-FFLuc reporter, luminescence, 48 h; response scale: scaled: vehicle 0%, 10 µM genistein 100%. 1.1% of 380,000 active. AID 624202. Potency, µM (titrated, usually from 46.1 µM), inactives show top-dose activation, actives largely listed as activators; further: potency means the concentration at half of the fitted maximal effect; nearly all actives have a fitted effect of over 80% in size
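Luminescence from a BRCA1-driven firefly luciferase in MCF7 cells was read after 48 h compound exposure at 37 C. Data normalized against DMSO and a 10microM genistein activation control, then curve-fitted across the titration.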
a7 integrin act: activators of alpha7 integrin expression for muscular dystrophy; 0.064% of 350,000 active; AID 624291; Potency, µM (top dose mostly 38.3 µM), inactives show at the top dose activation, actives largely listed as activators; alpha7betagal myoblasts, beta-gal FDG fluorescence, 48 h;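 further: potency means the concentration at half of the fitted maximal effect; 100% = response of the positive control SU9516; nearly all actives have a fitted effect of over 60% in size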
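Alpha7betagal+/- myoblasts (passage 13) were plated 16-24 hr, then exposed to compounds (1:260 dilution of DMSO stock) for 48 hours at 37C. After MPER lysis, β-galactosidase reporter activity was read as FDG fluorescence (ex 480/em 540) after 30 minutes.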
* = called active by the depositor; [ ] = remark or other dose. Shown are actives, neighbours in structure and some others; about 1.4% of the full set was active somewhere. Unless noted, the call rests on the fitted dose curve; in most records, active means well fitted curve in the direction sought with a large enough effect; inconclusive means small, poorly fitted or top-dose-only effect, or another doubt; inactive means no such curve, though single readings can be large; an effect the other way counts as inactive or inconclusive.

Screening CCOCCc1nn2c(=O)cc(COC(=O)Cc3ccccc3)nc2s1 returned Nrf2 activator 1%.
O=C(Nc1nc2ccsc2c(=O)s1)c1ccco1 was read as IL2 activator -3, Chronic BCR inh inconclusive, Nrf2 activator 1.3µM*, N370S GC mod -6%, BRCA1 expr up 3% and a7 integrin act 13%.
S=c1[nH]nc(-c2ccncc2)n1/N=C/c1cn(-c2ccccc2)nc1-c1ccccc1 was read as IL2 activator 3, Chronic BCR inh -3%, Nrf2 activator 6%, N370S GC mod 11%, BRCA1 expr up 13µM* and a7 integrin act -7%.
For Cc1ccc(NC(=O)NC2CCCCC2)cc1Cl the results were IL2 activator 2, Chronic BCR inh -11%, Nrf2 activator 0%, N370S GC mod 14%, BRCA1 expr up 5µM* and a7 integrin act 9%.
Cc1cccc(OCC(=O)N/N=C/C=C/c2ccco2)c1 was read as IL2 activator -1, Chronic BCR inh inconclusive, Nrf2 activator 22µM*, N370S GC mod 2%, BRCA1 expr up 19% and a7 integrin act 3%.
O=C(Nc1c(Cl)cc([N+](=O)[O-])cc1Cl)c1cc(Cl)cc(Cl)c1O was read as BRCA1 expr up -16%.
O=C(Nc1ccc(Cl)cc1N1CCOCC1)C1CCCCC1 was read as IL2 activator -2, Chronic BCR inh 1%, Nrf2 activator -1%, N370S GC mod -2%, BRCA1 expr up -5% and a7 integrin act 7.1µM*.
Screening C#CCOCCOCCOCCNc1nc(N2CCN(C(=O)CCCCCCCCCCNC(=O)[C@@H](CCC(=O)O)n3cc(CCCCCN)nn3)CC2)nc(N2CCN(C(=O)CCCCCCCCCCNC(=O)[C@H](CCCCN)n3cc(C[C@@H](C)CC)nn3)CC2)n1 returned IL2 activator 0, Chronic BCR inh -4%, Nrf2 activator -4%, N370S GC mod inconclusive, BRCA1 expr up -24% and a7 integrin act -24%.
For COC1C(CO)OC(n2c3c(Cl)cccc3c3c4c(c5c6cccc(Cl)c6[nH]c5c32)C(=O)NC4=O)C(O)C1O (centres undefined) the results were IL2 activator 62*, Nrf2 activator 3%, BRCA1 expr up -82% and a7 integrin act -41%.
Screening CCC1Nc2ncnc(N3CCCCC3)c2N(Cc2ccc(OC)cc2)C1=O (centres undefined) returned IL2 activator 1, Chronic BCR inh 1%, Nrf2 activator -1%, BRCA1 expr up -4% and a7 integrin act 0%.
Screening COc1cccc2cc(CC(=O)c3cc(C)ccc3C)c(=O)oc12 returned IL2 activator 0, Chronic BCR inh inconclusive, Nrf2 activator 7%, N370S GC mod 12%, BRCA1 expr up 98% and a7 integrin act 1%.
For Cc1cc(/C=C2\C=Cc3ccccc32)cc(C)c1[N+](=O)[O-] the results were BRCA1 expr up -44%.
For CCCc1ccc2oc(C(=O)NCCN3CCCC(O)C3)c(C)c2c1 (centres undefined) the results were IL2 activator 1, Chronic BCR inh -10%, Nrf2 activator 4%, N370S GC mod 16µM*, BRCA1 expr up 58% and a7 integrin act -56%.
Screening CC(Cc1cccs1)NC(=O)Nc1ccc([N+](=O)[O-])cc1 (centres undefined) returned IL2 activator 0, Chronic BCR inh 6%, Nrf2 activator 5%, N370S GC mod -1%, BRCA1 expr up 5.6µM* and a7 integrin act -19%.
For COc1ccc(Cn2ccc3nc(C)c(C(=O)Nc4ccc(OC)cc4)cc3c2=O)cc1 the results were Nrf2 activator 2%.
`Fc1ccccc1CSc1nc2ncc(Br)cc2[nH]1` gave IL2 activator 0, Chronic BCR inh inconclusive, Nrf2 activator 4%, N370S GC mod 9%, BRCA1 expr up 11µM* and a7 integrin act 1%.
CC[n+]1c(/C=C/c2c[nH]c3ccccc23)ccc2cc(C)ccc21 was read as IL2 activator 68*, Chronic BCR inh 5%, Nrf2 activator -1%, N370S GC mod -8%, BRCA1 expr up -56% and a7 integrin act -68%.
`CCOc1ccc(NC(=O)Nc2cccc(C)n2)cc1` gave IL2 activator 1, Chronic BCR inh -1%, Nrf2 activator 6%, N370S GC mod inconclusive, BRCA1 expr up inconclusive and a7 integrin act -3%.
`Cc1cc(C)n2c(Nc3ccc4c(c3)OCCO4)c(CCc3ccccc3)nc2n1` gave IL2 activator 0, Nrf2 activator 9% and BRCA1 expr up 19%.
O=C(N/N=C1\CCCCc2ccccc21)c1ccccn1 was read as IL2 activator 2, Chronic BCR inh inconclusive, Nrf2 activator 4%, N370S GC mod 1%, BRCA1 expr up 13µM* and a7 integrin act 1%.
Screening CC(C)C(=O)Nc1ccc(-c2csc(-c3ccccc3)n2)cc1 returned IL2 activator -4, Chronic BCR inh inconclusive, Nrf2 activator 0%, N370S GC mod 6%, BRCA1 expr up 5µM* and a7 integrin act 16%.
Screening Cc1ccc(S(=O)(=O)N2CCN(c3nc(-n4cncn4)nc4ccccc34)CC2)cc1 returned BRCA1 expr up 4%.
Cc1ccc(NC(=O)c2ccn(C)n2)c(Br)c1 was read as IL2 activator 4, Chronic BCR inh inconclusive, Nrf2 activator -1%, N370S GC mod 12%, BRCA1 expr up inconclusive and a7 integrin act -20%.
`CCOC(=O)C(=O)/C(C#N)=C/Nc1ccccc1` gave IL2 activator -3, Chronic BCR inh inconclusive, Nrf2 activator 0%, N370S GC mod 0%, BRCA1 expr up 1% and a7 integrin act -5%.
Screening O=C(Nc1ccc2ccccc2n1)C1CCCCC1 returned IL2 activator 1, Chronic BCR inh inconclusive, Nrf2 activator 0%, N370S GC mod 9%, BRCA1 expr up 2.8µM* and a7 integrin act 19%.
O=C(C1CC1)N1CCc2sccc2C1c1ccc(Cl)cc1 (centres undefined) was read as IL2 activator 0, Chronic BCR inh inconclusive, Nrf2 activator 1%, N370S GC mod -2%, BRCA1 expr up -33% and a7 integrin act 20%.
COc1nc(C)nc(Cl)c1NC1=NCCN1 was read as IL2 activator 0, Chronic BCR inh 1%, Nrf2 activator 0%, N370S GC mod 5% and BRCA1 expr up 16%.
For O=C(N=Nc1c(O)[nH]c2ccc(Br)cc12)c1ccco1 the results were IL2 activator -4, Nrf2 activator 5µM*, BRCA1 expr up 5% and a7 integrin act 7%.
